Screening data as filed in PubChem BioAssay.
The list is not random: actives were taken first. Their share in the collection is about 3.5%.
Tb PYK inh: blocks Trypanosoma brucei pyruvate kinase | hit rate 0.12% among 410,000 | Potency, µM (top dose mostly 76.8 µM), for the others: at the highest dose activity, negative = inhibition, most hits filed as inhibitors | AID 624173 | TbPYK enzyme, Kinase-Glo Plus ATP luminescence, 45 min; note: % is set by controls: 0 for no effect and ±100 for the full control effect; nearly all actives have a fitted effect of over 50% in size
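Readout: single end-point luminescence (Kinase-Glo Plus, 10 min). Reaction conditions were TbPYK/substrate plus 130 uM ADP, 45 min at RT, pH 7.2 TEA buffer. No-enzyme wells served as controls, and data were normalized before concentration-response fitting.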
LmPK inh: LmPK (Leishmania mexicana) enzyme inhibition; Q27686; purified LmPK, Kinase-Glo ATP luminescence, 1 h; Potency, µM (highest dose often 57.5 µM), for inactives: top-dose activity change, negative = inhibition, actives largely listed as inhibitors; hit rate 0.37% among 290,000; AID 1721; note: % is set by controls: 0 for no effect and ±100 for the full control effect
Target sequence (Q27686 whole entry, looked up): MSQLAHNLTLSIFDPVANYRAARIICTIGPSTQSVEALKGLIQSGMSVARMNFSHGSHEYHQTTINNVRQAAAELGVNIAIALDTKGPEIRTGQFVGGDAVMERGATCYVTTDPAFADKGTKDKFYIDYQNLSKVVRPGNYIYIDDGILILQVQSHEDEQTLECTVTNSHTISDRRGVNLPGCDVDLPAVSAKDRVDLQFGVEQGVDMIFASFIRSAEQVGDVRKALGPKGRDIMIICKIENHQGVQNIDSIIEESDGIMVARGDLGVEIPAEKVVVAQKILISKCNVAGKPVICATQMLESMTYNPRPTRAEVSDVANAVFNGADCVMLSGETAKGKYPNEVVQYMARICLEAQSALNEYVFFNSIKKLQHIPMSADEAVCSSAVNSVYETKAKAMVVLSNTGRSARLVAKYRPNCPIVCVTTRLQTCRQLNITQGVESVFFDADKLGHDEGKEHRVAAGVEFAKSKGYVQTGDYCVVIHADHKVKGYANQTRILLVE
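Screened at intermediate enzyme activity to detect both inhibitors and activators: LmPK at 0.1 nM, with a 0.5 nM enzyme column as activation reference. PEP 0.5 mM, ADP 0.1 mM; ATP detected by luminescence after 1 h.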
FBPA Giardia inh: Giardia lamblia aldolase inhibition | purified Giardia FBPA | hit rate 0.71% among 290,000 | A8B2U2 | Potency, µM (highest dose often 59.6 µM), inactives show at the top dose activity, negative = inhibition, most hits filed as inhibitors; note: % is set by controls: 0 for no effect and ±100 for the full control effect; nearly all actives have a fitted effect of over 55% in size
Target sequence (A8B2U2 whole entry, looked up): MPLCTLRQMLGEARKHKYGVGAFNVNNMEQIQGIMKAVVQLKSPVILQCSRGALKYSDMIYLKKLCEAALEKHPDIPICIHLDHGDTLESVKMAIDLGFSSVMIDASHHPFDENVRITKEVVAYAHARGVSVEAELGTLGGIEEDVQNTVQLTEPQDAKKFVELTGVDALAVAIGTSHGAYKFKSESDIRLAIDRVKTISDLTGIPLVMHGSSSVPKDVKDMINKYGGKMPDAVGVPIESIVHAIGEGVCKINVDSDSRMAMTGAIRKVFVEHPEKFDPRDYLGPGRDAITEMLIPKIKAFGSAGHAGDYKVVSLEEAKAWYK
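40 nM FBPA preincubated 10 min at RT with compound (up to 57.5 uM final), then substrate plus GAPDH/TPI/NAD/arsenate coupling and diaphorase/resazurin added. Fluorescence read after 20 min at RT, 525/598 nm.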
Sm TGR block: S. mansoni TGR enzyme inhibition | Q962Y6 | purified TGR, DTNB reduction, TNB absorbance 405 nm | Potency, µM (series often up to 114 µM), without a hit: at the top dose activity change, negative = inhibition, usual class: inhibitors | hit rate 3% among 360,000 | AID 485364; note: % is set by controls: 0 for no effect and ±100 for the full control effect; nearly all actives have a fitted effect of over 60% in size
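First, TGR (20 nM dispensed) and NADPH were mixed with compound. Second, a 15 min room-temperature incubation followed. Third, further NADPH and then DTNB were added to start the reaction. Finally, TNB absorbance was monitored kinetically.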
RE007 growth inh: less growth of the S. pombe RE007 Vpr strain; S. pombe RE007 Vpr strain, BacTiter-Glo ATP luminescence, 24 h; hit rate 0.21% among 360,000; Potency, µM (top dose mostly 92.2 µM), for inactives: at the highest dose activity change, negative = less growth, hits mostly inhibitors; active = well fitted falling curve with a large enough effect; inconclusive = small, poorly fitted or top-dose-only effect; inactive = no such curve, though single readings can be large or run the other way; note: % is set by controls: 0 for no effect and ±100 for the full control effect; nearly all actives have a fitted effect of over 50% in size
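Fission yeast strain RE007, carrying one chromosomally integrated HIV-1 vpr copy, was seeded at OD 0.01 in PMG+AL medium with 23 nL pinned compound. After 24 h at 30 °C and 99% humidity, viability was read by BacTiter-Glo luminescence.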
NS1 function inh: blocks influenza NS1 protein function; hit rate 0.4% among 270,000; Potency, µM (top dose mostly 46.1 µM), inactives show at the top dose activity, positive = more growth; AID 2326; calls by dose curve; note: actives are rising curves; nearly all actives have a fitted effect of over 50% in size
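OD600 was taken as the measure of yeast growth restored by compound in an NS1-expressing S. cerevisiae strain. Cells had been washed out of glucose medium and diluted 1:100 into galactose -URA medium, pH 6.0.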
* marks the source's active call; other numbers are inactive results; ? = inconclusive; · = not tested or not shown; [ ] = another dose, or the depositor's remark. Unless noted, calls come from the whole dose curve; as a rule, active = well fitted curve in the direction sought with a large enough effect; inconclusive = small, poorly fitted or top-dose-only effect, or another doubt; inactive = no such curve, though single readings can be large; an effect the other way counts as inactive or inconclusive. Potency is the fitted concentration of half-maximal effect.

SMILES	Tb PYK inh	LmPK inh	FBPA Giardia inh	Sm TGR block	RE007 growth inh	NS1 function inh
COc1ccc(Cl)cc1C(=O)NCc1ccco1	6.5%	0.7%	-0.2%	44.7µM*	-4.6%	-29.5%
CCC1Sc2ccc(S(=O)(=O)CCC(=O)Nc3ccc(NC(C)=O)cc3)cc2NC1=O (stereo not drawn)	-9.0%	2.9%	3.3%	-3.0%	5.8%	4.0%
O=C(c1cccs1)N1CCCc2cc(NS(=O)(=O)c3cc(F)ccc3F)ccc21	2.8%	·	·	-11.7%	·	·
CC(OC(=O)COc1ccccc1)C(=O)NC1CCCC1 (stereo not drawn)	-7.0%	·	·	22.4µM*	0.0%	·
O=C(CSc1nnc(-c2ccc(Cl)cc2)n1Cc1ccco1)c1cccs1	-16.2%	0.2%	13.3%	28.2µM*	7.3%	-1.2%
CCCCNC(=O)c1ccc(NS(=O)(=O)c2ccc3[nH]c(=O)[nH]c3c2)cc1	-7.3%	-6.2%	·	-4.2%	23.7%	7.3%
CCOc1ccc(C(=O)Nc2cc(-c3ccccc3)no2)cc1	1.0%	·	·	4.6%	·	·
CS(=O)(=O)c1ncc(Cl)c(C(=O)Nc2ccc(N3CCOCC3)cc2)n1	-3.6%	2.7%	-23.1%	15.8µM*	-15.7%	-14.4%
Cc1onc(-c2c(F)cccc2Cl)c1C(=O)N1CCCc2ccccc21	7.08µM*	5.0%	-7.8%	-31.5%	-19.5%	-14.1%
CCCN(CCC)c1nn2c(=O)c(C(=O)NCc3cc(Br)ccc3OC)cnc2s1	-1.4%	·	·	1.0%	·	·
COc1ccc2oc(-c3ccc(C)c(NC(=O)c4ccc(N5CCCCC5)c([N+](=O)[O-])c4)c3)nc2c1	-8.3%	·	·	-0.8%	·	·
COCCn1nnnc1C(c1ccc(Cl)cc1)N1CCN(C(=O)c2ccco2)CC1 (stereo not drawn)	-1.2%	-5.8%	-21.8%	1.3%	3.2%	-11.3%
Cc1sc2c(c1C)CN(CCN1CCOCC1)CN2C(=O)c1ccccc1	-6.8%	0.4%	1.0%	79.4µM*	-14.3%	·
Cc1cccc(-n2c(CNC(=O)c3cccc([N+](=O)[O-])c3C)n[nH]c2=S)c1	8.91µM*	-0.7%[11.5 µM]	-16.4%	-0.6%	-7.9%	·
CCOC(=O)c1cccc(-c2ccc(C=O)o2)c1	-11.9%	-0.1%	-4.8%	50.1µM*	3.4%	-23.3%
CC(C)(C)c1cc(-c2n[nH]c(=S)n2-c2ccccc2F)n[nH]1	?	14.1µM*	-17.4%	1.7%	-11.7%	4.2%
CCOC(=O)c1ccccc1NC(=O)CN1C(=O)CC(c2ccco2)Sc2ccccc21 (stereo not drawn)	1.0%	·	·	-2.6%	·	·
CCOC(=O)Cn1nc(N2CCN(c3ccc(F)cc3)CC2)ccc1=O	1.5%	·	·	5.7%	·	·
COc1ccc(-c2nc3sc(CCNC(=O)C(=O)Nc4ccc(C)c(F)c4)c(C)n3n2)cc1	0.8%	·	·	-4.0%	·	·
N[C@@H](Cc1cc(Br)c(O)c(Br)c1)C(=O)O	·	1.5%	?	25.1µM*	·	4.3%
CCOC(=O)c1cc2c(=O)n3ccccc3nc2n(Cc2ccco2)c1=NC(=O)c1cccnc1	?	-0.6%	-4.9%	22.4µM*	24.6%	-2.0%
Cc1c(NC(=O)COc2ncnc3ccccc23)c(=O)n(-c2ccccc2)n1C	-2.8%	0.7%	2.4%	35.5µM*	-4.6%	-10.0%
FC(F)(F)c1nc(=S)c2ccccc2[nH]1	?	-28.7%	?	2µM*	4.0%	5.8%
COc1ccc(C(=O)[C@H]2[C@H]3C(=O)N(c4ccc(C)cc4)C(=O)[C@H]3C3C=CC=NN32)cc1 (stereo partly drawn)	-0.7%	7.1%	?	39.8µM*	-4.7%	14.4%
COc1ccc(/C=C/C(=O)NCCSCc2ccco2)cc1OC	1.6%	2.8%	-0.2%	10µM*	1.8%	-0.5%
SMILES	Tb PYK inh	LmPK inh	FBPA Giardia inh	Sm TGR block	RE007 growth inh	NS1 function inh
CN(Cc1ccco1)Cc1ccc(O)c2ncccc12	-1.0%	·	·	0.708µM*	·	·
CCSC1=NC(C)(C)C=C(C)N1	4.1%	2.6%	1.6%	-4.3%	-4.9%	1.2%
COc1ccc(-n2c(Cn3nc(C(F)(F)F)cc3C)n[nH]c2=S)cc1	3.16µM*	-8.5%	-19.5%	-0.1%	5.6%	3.8%
CC(=O)c1cccc(NC(=O)C2=CC(c3ccc(F)cc3)=NS(=O)(=O)N2C)c1	3.5%	·	·	5.9%	·	·
CCCOc1ccccc1N1C(=O)CC(N(O)c2ccccc2)C1=O (stereo not drawn)	-0.4%	6.3%	-0.8%	-13.8%	2.9%	-0.4%
COc1ccccc1-n1c(CNC(=O)COc2ccccc2)n[nH]c1=S	?	?	-19.8%	2.9%	2.8%	-3.8%
Cc1ccc(S(=O)(=O)N[C@@H](Cc2ccccc2)C(=O)CCl)cc1	4.8%	1.8%	2.2%	11.2µM*	-12.5%	-38.2%
Cc1ccc(OCC(=O)NCCNC(=O)COc2ccc(C)cc2)cc1	6.2%	0.8%	4.2%	9.8%	-12.6%	7.7%
CCCn1c(CCC(=O)Nc2cccc(C)c2C)nc2cccnc21	-0.8%	·	·	-6.8%	·	·
CCN1CCN(CC(=O)Nc2ccc(C)c(Br)c2)CC1	19.5%	0.1%	?	3.2%	-10.3%	1.7%
Cc1c(C(C)(C)C)c(C=S)n2ccccc12	-13.6%	-6.8%	-14.9%	2.24µM*	-15.9%	1.7%
CCN1/C(=C/C=C/C=C/C=C/c2sc3ccccc3[n+]2CC)Sc2ccccc21	?	-4.8%	?	39.8µM*	1.4%	20.0%
COc1ccc(-c2csc(NC(=O)C3CC(=O)N(Cc4ccco4)C3)n2)cc1 (stereo not drawn)	2.7%	0.7%	-4.8%	35.5µM*	-4.9%	·
CCc1[nH]c(=O)[nH]c1C(C)S(=O)(=O)c1ccc(C)cc1 (stereo not drawn)	-1.3%	9.5%	-2.9%	0.282µM*	-0.2%	7.4%
CCN(CC)CCN1C(=O)C(O)=C(C(=O)c2cccs2)C1c1ccc(C)o1 (stereo not drawn)	-11.5%	2.8%	-25.5%	28.2µM*	0.0%	-2.9%
CCSc1nc(-c2ccccc2OC)nc2c1Cc1c(CO)cnc(C)c1O2	1.8%	·	·	-4.6%	·	·
Cc1ccc(C)c(NC(=O)CSc2nc(-c3ccccc3)cc(=O)[nH]2)c1	-1.8%	·	·	-4.8%	·	·
Cn1c(=O)c(C(=O)COC(=O)c2cc(-c3ccco3)nc3ccccc23)c(N)n(CC2CC2)c1=O	·	5.1%	-23.9%	3.55µM*	·	?
CCOC(=O)/C(C(C)=O)=C1\OC(=O)c2ccccc21	-4.3%	-0.8%	11.5%	20µM*	-4.4%	-11.9%
O=C(O)CCCCCNC(=O)/C(=C\c1ccco1)NC(=O)c1ccco1	10.1%	21.2%	?	100µM*	-3.7%	-1.8%
Cc1ccc(S(=O)(=O)/C(=C/Cl)NC(=O)c2ccccc2)cc1	-16.6%	-9.3%	-5.6%	39.8µM*	0.0%	6.0%
O=C(O)c1ccccc1-n1ncc2c1/C(=C/c1ccc(Cl)cc1)CC2	·	5.7%	2.7%	14.1µM*	·	3.4%
